Results on two sequences are retold here after article PMC7862700, “An all-to-all approach to the identification of sequence-specific readers for epigenetic DNA modifications on cytosine”.

Experiment in all cases: DAPPL (digital affinity profiling via proximity ligation, sequencing); 10 mM Tris-HCl pH 7.5, 50 mM NaCl, 1 mM DTT, 4% glycerol, room temperature, 30 min; GST-TFs on glutathione beads, 16-mer random dsDNA library, 0.1% formaldehyde crosslink after washing; high values mean tight binding
Holding throughout (conditions): protein: recombinant; tags: N-terminal GST; dsDNA, one strand shown

In one test the target is T1, FLI1 (Homo sapiens, UniProt Q01543 1-452).
T1 sequence: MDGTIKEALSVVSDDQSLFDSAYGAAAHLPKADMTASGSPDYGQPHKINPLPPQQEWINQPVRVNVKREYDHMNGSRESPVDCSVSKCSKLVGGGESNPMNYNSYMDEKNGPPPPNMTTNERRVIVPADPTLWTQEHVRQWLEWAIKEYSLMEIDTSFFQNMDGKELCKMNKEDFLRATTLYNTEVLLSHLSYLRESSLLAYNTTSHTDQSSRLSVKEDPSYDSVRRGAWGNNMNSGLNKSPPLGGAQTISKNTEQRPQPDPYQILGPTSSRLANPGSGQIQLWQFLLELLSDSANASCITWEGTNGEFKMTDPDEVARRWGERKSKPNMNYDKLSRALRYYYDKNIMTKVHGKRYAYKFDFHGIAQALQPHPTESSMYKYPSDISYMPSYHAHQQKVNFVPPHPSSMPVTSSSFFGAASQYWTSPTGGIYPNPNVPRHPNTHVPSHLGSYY
The procedure, abridged:
(§1)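 A tag-only sample was pooled with DNA-barcoded human transcription factors that had been expressed in yeast as GST fusions and captured on glutathione beads. The pools were incubated for 30 min at room temperature with 200 nmole of a random double-stranded 16-mer DNA library in Tris/NaCl/DTT/glycerol buffer, then washed, crosslinked with 0.1% formaldehyde, proximity-ligated (BsaI/T4 ligase, 1 h, 37 °C), PCR-amplified and sequenced on an Illumina NextSeq500. Binding signal is each hexamer's read frequency for a factor divided by its frequency for the tag-only sample.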

The target in a further test is T2, ELK1 (Homo sapiens, UniProt P19419 1-428).
T2 sequence: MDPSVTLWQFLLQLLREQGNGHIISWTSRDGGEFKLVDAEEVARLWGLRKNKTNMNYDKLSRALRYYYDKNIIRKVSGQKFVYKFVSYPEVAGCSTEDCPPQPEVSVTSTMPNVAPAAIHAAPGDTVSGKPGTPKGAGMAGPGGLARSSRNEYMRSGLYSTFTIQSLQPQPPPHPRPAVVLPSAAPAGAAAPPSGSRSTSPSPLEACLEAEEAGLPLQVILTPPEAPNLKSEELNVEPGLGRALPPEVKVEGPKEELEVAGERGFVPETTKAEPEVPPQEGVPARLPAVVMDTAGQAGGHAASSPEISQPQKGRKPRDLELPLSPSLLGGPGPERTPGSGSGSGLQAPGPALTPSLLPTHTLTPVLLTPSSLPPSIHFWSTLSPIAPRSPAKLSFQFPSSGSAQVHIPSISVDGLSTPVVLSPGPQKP
The procedure, abridged: as §1

Another test deals with T3, GABPA (Homo sapiens, UniProt Q06546 1-454).
T3 sequence: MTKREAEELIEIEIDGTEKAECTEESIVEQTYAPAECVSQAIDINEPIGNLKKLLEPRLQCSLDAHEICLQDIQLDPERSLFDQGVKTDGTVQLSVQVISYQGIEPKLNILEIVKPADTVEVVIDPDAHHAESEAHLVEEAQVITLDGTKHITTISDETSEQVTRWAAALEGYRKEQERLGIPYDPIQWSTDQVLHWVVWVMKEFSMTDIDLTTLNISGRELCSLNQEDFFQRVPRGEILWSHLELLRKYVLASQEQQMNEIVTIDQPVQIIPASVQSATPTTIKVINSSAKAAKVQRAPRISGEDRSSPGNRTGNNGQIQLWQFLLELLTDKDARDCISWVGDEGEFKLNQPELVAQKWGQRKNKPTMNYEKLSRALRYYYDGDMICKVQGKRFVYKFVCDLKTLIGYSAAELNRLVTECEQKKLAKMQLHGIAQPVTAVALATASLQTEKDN
The procedure, abridged:
as §1

A further test deals with T4, ERG (Homo sapiens, UniProt P11308 1-479).
T4 sequence: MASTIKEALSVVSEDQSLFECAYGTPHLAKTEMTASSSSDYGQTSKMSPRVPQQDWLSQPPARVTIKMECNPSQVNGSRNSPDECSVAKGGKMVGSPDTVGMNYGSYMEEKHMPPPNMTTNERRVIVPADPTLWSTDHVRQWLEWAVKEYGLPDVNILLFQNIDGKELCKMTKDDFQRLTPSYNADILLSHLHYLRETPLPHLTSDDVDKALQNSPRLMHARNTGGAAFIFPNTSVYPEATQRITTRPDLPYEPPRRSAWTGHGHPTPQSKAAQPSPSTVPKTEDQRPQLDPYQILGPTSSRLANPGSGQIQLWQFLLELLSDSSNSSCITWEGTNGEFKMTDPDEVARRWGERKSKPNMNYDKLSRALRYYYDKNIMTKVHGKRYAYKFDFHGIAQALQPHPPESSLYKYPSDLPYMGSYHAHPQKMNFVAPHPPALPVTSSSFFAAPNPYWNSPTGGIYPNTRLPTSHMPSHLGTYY
The procedure, abridged:
as §1

A further test has as its target ELF1 (Homo sapiens, UniProt P32519 1-619). In outline:
as §1

The target in the next test is SPI1 (Homo sapiens, UniProt P17947 1-270). The procedure, abridged: as §1
Another test addresses SPIB (Homo sapiens, UniProt Q01892 1-262). The procedure, abridged: as §1
For the next test, the target named is ETV5 (Homo sapiens, UniProt P41161 1-510). In outline:
as §1

Another test has as its target T5, SPIC (Homo sapiens, UniProt Q8N5J4 1-248).
T5 sequence: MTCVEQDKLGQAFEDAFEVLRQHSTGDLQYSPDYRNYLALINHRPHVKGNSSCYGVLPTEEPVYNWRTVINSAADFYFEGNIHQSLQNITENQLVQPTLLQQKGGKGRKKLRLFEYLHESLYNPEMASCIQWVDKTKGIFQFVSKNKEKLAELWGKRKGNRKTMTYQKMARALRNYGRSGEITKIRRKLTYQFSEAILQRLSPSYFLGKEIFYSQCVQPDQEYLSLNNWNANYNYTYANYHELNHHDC
In outline:
as §1

Another test deals with T6, ETV3L (Homo sapiens, UniProt Q6ZN32 1-361).
T6 sequence: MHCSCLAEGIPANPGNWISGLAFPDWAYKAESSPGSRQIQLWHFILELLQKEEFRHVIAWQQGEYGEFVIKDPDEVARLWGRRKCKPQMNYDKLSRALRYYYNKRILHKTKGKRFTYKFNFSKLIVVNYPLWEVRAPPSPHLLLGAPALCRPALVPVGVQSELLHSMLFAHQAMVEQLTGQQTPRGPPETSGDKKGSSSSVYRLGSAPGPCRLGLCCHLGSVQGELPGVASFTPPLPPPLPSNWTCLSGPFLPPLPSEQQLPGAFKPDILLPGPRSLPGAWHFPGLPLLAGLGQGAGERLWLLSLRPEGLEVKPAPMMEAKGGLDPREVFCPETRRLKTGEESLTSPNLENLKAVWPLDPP
In outline: as §1

For the next test, the target named is T7, ETS2 (Homo sapiens, UniProt P15036 1-469).
T7 sequence: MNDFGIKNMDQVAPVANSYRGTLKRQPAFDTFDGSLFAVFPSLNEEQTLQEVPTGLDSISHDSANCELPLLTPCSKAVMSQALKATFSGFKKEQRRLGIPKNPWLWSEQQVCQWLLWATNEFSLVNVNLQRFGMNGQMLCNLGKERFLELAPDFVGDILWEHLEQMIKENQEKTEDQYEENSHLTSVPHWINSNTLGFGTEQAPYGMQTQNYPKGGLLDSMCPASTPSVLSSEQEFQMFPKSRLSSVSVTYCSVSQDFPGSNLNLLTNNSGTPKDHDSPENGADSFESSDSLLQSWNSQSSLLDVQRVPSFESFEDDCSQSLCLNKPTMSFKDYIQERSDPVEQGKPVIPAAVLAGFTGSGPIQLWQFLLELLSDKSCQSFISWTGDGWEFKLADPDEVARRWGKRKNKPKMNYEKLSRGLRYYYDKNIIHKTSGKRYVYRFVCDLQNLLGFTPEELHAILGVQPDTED
In outline: as §1

Another test concerns the target T8, SPDEF (Homo sapiens, UniProt O95238 1-335).
T8 sequence: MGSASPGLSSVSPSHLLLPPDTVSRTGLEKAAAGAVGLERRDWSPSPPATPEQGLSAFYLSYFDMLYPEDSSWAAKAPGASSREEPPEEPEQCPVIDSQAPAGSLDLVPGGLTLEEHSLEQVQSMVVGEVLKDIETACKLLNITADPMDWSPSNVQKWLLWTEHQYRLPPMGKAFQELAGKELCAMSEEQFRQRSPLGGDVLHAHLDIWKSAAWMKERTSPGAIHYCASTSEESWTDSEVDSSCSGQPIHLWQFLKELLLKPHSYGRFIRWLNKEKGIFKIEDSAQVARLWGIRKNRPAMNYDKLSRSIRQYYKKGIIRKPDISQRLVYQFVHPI
The procedure, abridged: as §1

The target of the next test is T9, ELF5 (Homo sapiens, UniProt Q9UKW6-2 1-255).
T9 sequence: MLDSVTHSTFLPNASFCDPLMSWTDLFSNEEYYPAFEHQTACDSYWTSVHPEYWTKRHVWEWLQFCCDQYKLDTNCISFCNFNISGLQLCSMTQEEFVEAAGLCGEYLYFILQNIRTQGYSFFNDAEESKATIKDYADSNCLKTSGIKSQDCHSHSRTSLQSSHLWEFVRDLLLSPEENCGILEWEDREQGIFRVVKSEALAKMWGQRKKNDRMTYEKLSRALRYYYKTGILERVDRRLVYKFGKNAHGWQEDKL
The procedure, abridged: as §1

A further test has as its target T10, ETV3 (Homo sapiens, UniProt P41162-2 1-143).
T10 sequence: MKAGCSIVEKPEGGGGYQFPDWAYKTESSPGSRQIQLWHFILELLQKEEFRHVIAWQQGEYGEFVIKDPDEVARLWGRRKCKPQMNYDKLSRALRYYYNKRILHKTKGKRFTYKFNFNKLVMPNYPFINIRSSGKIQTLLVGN
In outline: as §1

Another test has as its target ETV6 (Homo sapiens, UniProt P41212 1-452). The procedure, abridged:
as §1

The target in the next test is T11, EHF (Homo sapiens, UniProt Q9NZC4 1-300).
T11 sequence: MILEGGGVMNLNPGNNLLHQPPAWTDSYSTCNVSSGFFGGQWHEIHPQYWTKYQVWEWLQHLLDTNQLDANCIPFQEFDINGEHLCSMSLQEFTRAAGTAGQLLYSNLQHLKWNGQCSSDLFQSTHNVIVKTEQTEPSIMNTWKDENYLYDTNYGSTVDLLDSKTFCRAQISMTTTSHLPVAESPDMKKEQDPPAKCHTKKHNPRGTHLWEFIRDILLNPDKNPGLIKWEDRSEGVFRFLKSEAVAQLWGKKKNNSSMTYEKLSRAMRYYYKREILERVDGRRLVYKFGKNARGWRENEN
In outline: as §1

Another test has as its target ELF4 (Homo sapiens, UniProt Q99607 1-663). The procedure, abridged: as §1
A further test deals with ETV1 (Homo sapiens, UniProt P50549 1-477). In outline:
as §1

A further test has as its target T12, ERF (Homo sapiens, UniProt P50548 1-548).
T12 sequence: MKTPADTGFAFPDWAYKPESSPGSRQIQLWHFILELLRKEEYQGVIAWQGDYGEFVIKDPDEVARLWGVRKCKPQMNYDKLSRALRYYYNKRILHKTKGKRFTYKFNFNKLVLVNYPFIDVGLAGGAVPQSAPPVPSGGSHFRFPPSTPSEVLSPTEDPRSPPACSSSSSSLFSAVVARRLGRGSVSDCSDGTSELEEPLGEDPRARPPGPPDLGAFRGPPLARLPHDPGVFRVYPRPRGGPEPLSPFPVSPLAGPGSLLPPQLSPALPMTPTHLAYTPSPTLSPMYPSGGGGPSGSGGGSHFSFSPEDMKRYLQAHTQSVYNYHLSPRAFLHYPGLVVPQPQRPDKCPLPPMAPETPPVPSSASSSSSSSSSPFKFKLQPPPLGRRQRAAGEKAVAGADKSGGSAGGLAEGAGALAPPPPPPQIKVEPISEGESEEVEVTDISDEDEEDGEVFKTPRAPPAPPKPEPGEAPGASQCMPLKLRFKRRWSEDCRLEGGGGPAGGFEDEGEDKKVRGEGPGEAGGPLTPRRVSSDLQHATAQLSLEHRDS
In outline: as §1

Chain of ETV5 (P41161 whole entry): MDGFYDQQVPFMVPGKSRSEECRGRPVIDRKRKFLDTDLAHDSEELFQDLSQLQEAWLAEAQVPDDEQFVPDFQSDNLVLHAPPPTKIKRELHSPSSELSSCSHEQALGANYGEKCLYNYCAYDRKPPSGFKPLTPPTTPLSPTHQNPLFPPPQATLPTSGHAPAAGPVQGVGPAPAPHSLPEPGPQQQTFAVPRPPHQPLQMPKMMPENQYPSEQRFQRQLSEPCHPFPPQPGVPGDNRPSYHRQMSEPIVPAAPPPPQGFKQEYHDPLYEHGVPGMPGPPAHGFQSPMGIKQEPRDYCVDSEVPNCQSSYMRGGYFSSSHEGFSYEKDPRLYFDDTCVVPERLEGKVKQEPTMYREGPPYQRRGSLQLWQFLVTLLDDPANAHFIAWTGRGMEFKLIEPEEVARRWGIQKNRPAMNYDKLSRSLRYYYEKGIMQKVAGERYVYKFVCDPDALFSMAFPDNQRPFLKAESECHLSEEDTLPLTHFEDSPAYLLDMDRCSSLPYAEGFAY
Chain of SPIB (Q01892 whole entry): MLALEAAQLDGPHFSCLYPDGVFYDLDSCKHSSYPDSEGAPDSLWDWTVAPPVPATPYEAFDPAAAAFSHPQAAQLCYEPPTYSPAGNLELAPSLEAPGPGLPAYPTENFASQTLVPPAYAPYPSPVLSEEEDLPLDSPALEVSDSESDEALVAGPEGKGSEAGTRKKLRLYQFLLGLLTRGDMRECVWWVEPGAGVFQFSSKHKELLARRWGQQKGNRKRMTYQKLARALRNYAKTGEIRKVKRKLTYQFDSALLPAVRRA
Chain of ELF1 (P32519 whole entry): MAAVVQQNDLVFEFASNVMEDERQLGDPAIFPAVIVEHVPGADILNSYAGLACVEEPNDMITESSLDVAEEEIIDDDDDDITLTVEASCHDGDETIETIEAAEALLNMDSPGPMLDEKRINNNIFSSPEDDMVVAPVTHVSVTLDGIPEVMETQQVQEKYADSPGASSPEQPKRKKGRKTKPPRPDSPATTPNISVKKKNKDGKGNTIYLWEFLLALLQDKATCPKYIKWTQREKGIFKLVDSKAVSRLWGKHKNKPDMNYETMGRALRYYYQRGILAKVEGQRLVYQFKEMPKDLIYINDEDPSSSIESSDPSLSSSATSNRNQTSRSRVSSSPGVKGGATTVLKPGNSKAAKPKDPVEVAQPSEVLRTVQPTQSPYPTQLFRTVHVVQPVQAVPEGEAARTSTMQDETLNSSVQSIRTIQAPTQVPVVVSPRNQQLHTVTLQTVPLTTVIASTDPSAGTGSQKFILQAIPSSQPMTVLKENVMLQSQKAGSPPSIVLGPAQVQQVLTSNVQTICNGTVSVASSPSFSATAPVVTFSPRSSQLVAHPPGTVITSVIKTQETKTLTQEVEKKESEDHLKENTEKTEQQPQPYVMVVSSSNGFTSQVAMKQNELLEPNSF
Chain of ETV6 (P41212 whole entry): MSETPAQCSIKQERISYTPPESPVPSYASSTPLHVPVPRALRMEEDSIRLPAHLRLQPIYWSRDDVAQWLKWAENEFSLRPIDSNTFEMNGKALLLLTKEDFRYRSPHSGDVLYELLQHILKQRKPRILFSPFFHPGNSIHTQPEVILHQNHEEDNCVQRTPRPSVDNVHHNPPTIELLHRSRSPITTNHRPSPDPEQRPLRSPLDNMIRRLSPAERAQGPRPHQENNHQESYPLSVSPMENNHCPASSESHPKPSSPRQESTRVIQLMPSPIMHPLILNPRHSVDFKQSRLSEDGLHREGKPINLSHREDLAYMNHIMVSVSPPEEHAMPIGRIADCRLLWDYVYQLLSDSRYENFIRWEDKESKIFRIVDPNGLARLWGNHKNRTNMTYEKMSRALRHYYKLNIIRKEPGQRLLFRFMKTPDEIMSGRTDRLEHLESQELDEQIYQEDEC
Chain of ETV1 (P50549 whole entry): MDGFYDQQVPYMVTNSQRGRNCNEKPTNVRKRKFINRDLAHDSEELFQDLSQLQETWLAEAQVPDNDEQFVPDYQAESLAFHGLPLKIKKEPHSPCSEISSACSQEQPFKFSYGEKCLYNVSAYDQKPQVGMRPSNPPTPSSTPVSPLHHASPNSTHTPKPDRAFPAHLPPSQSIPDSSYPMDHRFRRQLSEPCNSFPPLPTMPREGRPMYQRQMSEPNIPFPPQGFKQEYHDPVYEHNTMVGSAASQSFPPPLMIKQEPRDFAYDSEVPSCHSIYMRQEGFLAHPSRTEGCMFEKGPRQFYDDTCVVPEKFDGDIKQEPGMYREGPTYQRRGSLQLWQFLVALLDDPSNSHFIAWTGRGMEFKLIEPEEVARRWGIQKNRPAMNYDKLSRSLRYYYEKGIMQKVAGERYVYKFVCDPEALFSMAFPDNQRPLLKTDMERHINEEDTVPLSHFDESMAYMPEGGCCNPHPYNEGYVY
Chain of ELF4 (Q99607 whole entry): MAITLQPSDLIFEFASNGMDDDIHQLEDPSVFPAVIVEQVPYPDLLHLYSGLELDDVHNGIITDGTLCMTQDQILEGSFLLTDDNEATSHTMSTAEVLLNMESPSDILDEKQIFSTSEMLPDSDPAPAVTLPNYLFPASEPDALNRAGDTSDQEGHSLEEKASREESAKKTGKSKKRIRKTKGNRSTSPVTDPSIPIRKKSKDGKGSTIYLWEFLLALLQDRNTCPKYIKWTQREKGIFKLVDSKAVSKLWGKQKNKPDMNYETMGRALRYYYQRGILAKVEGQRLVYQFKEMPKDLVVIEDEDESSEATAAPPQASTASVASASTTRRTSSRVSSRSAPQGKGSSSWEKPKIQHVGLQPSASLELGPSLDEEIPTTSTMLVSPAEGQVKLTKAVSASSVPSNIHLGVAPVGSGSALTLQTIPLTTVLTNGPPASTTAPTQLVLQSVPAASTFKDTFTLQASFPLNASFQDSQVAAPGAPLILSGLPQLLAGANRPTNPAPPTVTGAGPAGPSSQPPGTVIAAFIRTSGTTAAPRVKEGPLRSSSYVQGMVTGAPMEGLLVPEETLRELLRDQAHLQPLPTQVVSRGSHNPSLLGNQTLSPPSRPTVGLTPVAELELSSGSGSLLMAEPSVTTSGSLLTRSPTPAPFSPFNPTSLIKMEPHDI

With ATGGCG, the binding signal with FLI1 is 1 fold enrichment (6-mer frequency, TF over GST control); in the test with ELK1, 1.05 fold enrichment (6-mer frequency, TF over GST control); in the test with GABPA, 1.04 fold enrichment (6-mer frequency, TF over GST control); with ERG it was 1.02 fold enrichment (6-mer frequency, TF over GST control); with ELF1 it was 1.06 fold enrichment (6-mer frequency, TF over GST control); with SPI1, 1.03 fold enrichment (6-mer frequency, TF over GST control). Besides, the binding signal was 1.01 fold enrichment (6-mer frequency, TF over GST control) in the test with SPIB; 1.02 fold enrichment (6-mer frequency, TF over GST control) in the test with ETV5; 1.16 fold enrichment (6-mer frequency, TF over GST control) in the test with SPIC; 1.03 fold enrichment (6-mer frequency, TF over GST control) in the test with ETV3L; 1.11 fold enrichment (6-mer frequency, TF over GST control) with ETS2; 1.02 fold enrichment (6-mer frequency, TF over GST control) with SPDEF. Also, the binding signal was 1.01 fold enrichment (6-mer frequency, TF over GST control) with ELF5; 1.09 fold enrichment (6-mer frequency, TF over GST control) with ETV3; 1.05 fold enrichment (6-mer frequency, TF over GST control) in the test with ETV6.
On to CGTAGC, for which the binding signal in the test with FLI1 was 1.13 fold enrichment (6-mer frequency, TF over GST control); with ELK1, 1.07 fold enrichment (6-mer frequency, TF over GST control); in the test with GABPA it was 1.08 fold enrichment (6-mer frequency, TF over GST control); with ERG it was 1.04 fold enrichment (6-mer frequency, TF over GST control); in the test with ELF1, 1.1 fold enrichment (6-mer frequency, TF over GST control); in the test with EHF, 1.05 fold enrichment (6-mer frequency, TF over GST control). The binding signal with SPI1 was 1.04 fold enrichment (6-mer frequency, TF over GST control); with SPIB, 1.07 fold enrichment (6-mer frequency, TF over GST control); with ETV5 it was 1.08 fold enrichment (6-mer frequency, TF over GST control); with ELF4 it was 1.07 fold enrichment (6-mer frequency, TF over GST control); in the test with ETV1 it was 1.15 fold enrichment (6-mer frequency, TF over GST control); in the test with ERF, 1.03 fold enrichment (6-mer frequency, TF over GST control). In addition, the binding signal is 1.09 fold enrichment (6-mer frequency, TF over GST control) with ETV3L; 1.05 fold enrichment (6-mer frequency, TF over GST control) with ELF5; 1.04 fold enrichment (6-mer frequency, TF over GST control) with ETV3; 1.1 fold enrichment (6-mer frequency, TF over GST control) with ETV6.
